Compounds with a hit are over-represented: about 2.3% of the library has one in this group of screens.
Tau fluor counter: Counterscreen qHTS for Inhibitors of Tau Fibril Formation, Fluorescence Polarization; tau K18 P301L Alexa594 fluorescence, heparin fibrillization; Potency, µM (series often up to 57.7 µM), without a hit: top-dose activity change, negative = decrease; 280,000 tested, 0.93% active; further: potency means the concentration at half of the fitted maximal effect; nearly all actives have a fitted effect of over 55% in size
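Human tau K18 P301L (15 uM unlabeled, 0.24 uM Alexa 594-labeled) in 100 mM sodium acetate pH 7 with 20 uM heparin, 6 hr at 37 C. ThT 30 uM added, 1 hr ambient; Alexa 594 FP and total fluorescence read at 555/632 nm.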
Coupling enz: qHTS Assay for Inhibitors of Fructose-1,6-bisphosphate Aldolase from Giardia Lamblia: Coupling assay counterscreen; coupling enzyme system counterscreen, AmpLite Red fluorescence; activity change, negative = inhibition, % at 58.2 µM, hits read low; 290,000 tested, 0.67% active; AID 2472, 2010; in the data active means activity change below about -30%
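Compounds tested against the coupling enzymes alone at 57.5 uM final; readout was AmpLite Red fluorescence (525/598 nm) after 20 min at RT.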
Tau ThT inhib: qHTS for Inhibitors of Tau Fibril Formation, Thioflavin T Binding; Microtubule-associated protein tau (Homo sapiens), P10636; recombinant tau K18 P301L, heparin-induced fibrillization, ThT fluorescence; Potency, µM (highest dose often 57.4 µM), inactives show top-dose activity, negative = inhibition, most hits filed as inhibitors; 270,000 tested, 2.1% active; further: potency means the concentration at half of the fitted maximal effect; nearly all actives have a fitted effect of over 55% in size
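ThT emission at 510 nm, taken 1 hr after adding 30 uM dye, quantifies aggregates formed when 20 uM heparin acts on human tau K18 P301L for 6 hr at 37 C.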
USP1-UAF1 inh: Inhibitors of USP1/UAF1: Primary Screen; recombinant USP1/UAF1, Ub-Rhodamine cleavage fluorescence; Potency, µM (top dose mostly 57.1 µM), without a hit: top-dose activity change, negative = inhibition, usual class: inhibitors; 390,000 tested, 0.23% active; AID 743255, 2014; further: potency means the concentration at half of the fitted maximal effect; nearly all actives have a fitted effect of over 60% in size
Target sequence (O94782 whole entry, looked up): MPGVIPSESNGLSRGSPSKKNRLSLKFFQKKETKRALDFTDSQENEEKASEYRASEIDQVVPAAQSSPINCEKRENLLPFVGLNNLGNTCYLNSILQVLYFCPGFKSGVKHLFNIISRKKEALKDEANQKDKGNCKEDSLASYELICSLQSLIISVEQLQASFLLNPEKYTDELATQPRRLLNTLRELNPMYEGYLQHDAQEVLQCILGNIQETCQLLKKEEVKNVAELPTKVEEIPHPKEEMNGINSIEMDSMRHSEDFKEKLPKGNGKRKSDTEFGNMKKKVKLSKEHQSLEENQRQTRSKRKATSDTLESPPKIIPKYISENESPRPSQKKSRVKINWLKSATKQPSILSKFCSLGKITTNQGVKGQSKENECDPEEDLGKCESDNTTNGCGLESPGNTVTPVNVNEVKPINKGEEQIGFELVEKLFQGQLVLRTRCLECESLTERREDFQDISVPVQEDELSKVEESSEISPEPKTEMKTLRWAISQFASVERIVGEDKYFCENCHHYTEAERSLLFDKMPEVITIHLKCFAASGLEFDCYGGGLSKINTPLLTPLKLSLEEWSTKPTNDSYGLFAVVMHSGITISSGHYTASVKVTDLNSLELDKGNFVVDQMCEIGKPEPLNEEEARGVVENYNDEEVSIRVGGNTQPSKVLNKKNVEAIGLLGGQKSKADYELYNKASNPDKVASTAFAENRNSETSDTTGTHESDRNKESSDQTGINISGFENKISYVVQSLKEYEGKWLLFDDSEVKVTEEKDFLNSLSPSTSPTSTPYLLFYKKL
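Step one: compound is pinned into 1nM USP1/UAF1 in HEPES pH 7.8 buffer with TCEP. Step two: 15 min room-temperature incubation. Step three: Ub-Rho (150nM final) starts cleavage, tracked by fluorescence over six one-minute reads.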
Tau fibril FP: qHTS for Inhibitors of Tau Fibril Formation, Fluorescence Polarization; K18 P301L tau heparin fibrillization, Alexa594 FP, 6 h; Potency, µM (titrated, usually from 57.7 µM), without a hit: at the top dose activity, negative = inhibition, hits mostly inhibitors; 280,000 tested, 0.39% active; further: potency means the concentration at half of the fitted maximal effect; nearly all actives have a fitted effect of over 55% in size
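Read-out: fluorescence polarization of Alexa 594-labeled tau (0.24 uM), 555 nm excitation, 632 nm emission. Mixtures held 15 uM unlabeled K18 P301L, compound and 20 uM heparin, pH 7 acetate buffer, incubated 6 hr at 37 C.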
An asterisk follows results filed as active; ? = inconclusive; nt = no result given; [ ] = another dose, or the depositor's remark. Unless noted, the call rests on the fitted dose curve; in most records, active means well fitted curve in the direction sought with a large enough effect; inconclusive means small, poorly fitted or top-dose-only effect, or another doubt; inactive means no such curve, though single readings can be large; an effect the other way counts as inactive or inconclusive. On the % scale 0 is the no-effect control and ±100 the full control effect.

SMILES	Tau fluor counter	Coupling enz	Tau ThT inhib	USP1-UAF1 inh	Tau fibril FP
COc1ccc(C(=O)c2sc(Nc3ccccc3)c(C(=O)Nc3ccc(OC)c(OC)c3)c2N)cc1	15.8µM*[quencher]	-1.3	15.8µM*	-10.2%	?
C/C(=N\NC(=O)c1cc2ccccc2cc1O)c1cc2ccccc2o1	?	-0.8	3.55µM*	?	5.9%
CCOC(=O)c1sc(/N=C/c2c(O)ccc3ccccc23)cc1C	-21.8%	-33.5*	?	-16.7%	-4.3%
O=C1C=C(O)c2cccc(O)c2C1=O	-13.8%	-3.4	?	31.6µM*	-4.6%
CCOc1cc(-c2cc(-c3ccc(C)cc3)nc(N)c2C#N)ccc1O	?	1.4	-10.6%	-17.6%	-15.4%
Cc1ccc2c(=O)c(C(=O)c3cccc(Cl)c3)cn(CC(=O)NCc3ccc(F)cc3)c2n1	-5.1%	nt	6.5%	?	-10.3%
COC(=O)N[C@@H](CCc1ccccc1)/C(C(=O)OC)=C(\C)NCc1ccccc1	1.5%	4.0	-0.5%	nt	3.8%
O=C(Cc1ccccc1)Nc1sc2c(c1C(=O)Nc1ccccc1)CCCCC2	-9.1%	nt	-2.8%	?	-10.8%
COc1ccc(/C=C2\CCCc3c2nc2ccccc2c3C(=O)O)cc1OC	-13.2%	-32.8*	?	nt	-14.4%
CCCC(=Nc1ccc(N)cc1)C1=C(O)C(C(=O)OC)C(C)(C)CC1=O (centres undefined)	7.08µM*[quencher]	-41.2*	7.94µM*	?	14.1µM*
COc1ccc(-c2nc(-c3ccccc3)oc2NC(C)C)cc1	-0.7%	4.3	-6.9%	nt	3.9%
O=C1CC(Nc2ccc(N3CCOCC3)cc2)C(=O)N1c1ccccc1 (centres undefined)	-18.7%	1.5	15.8µM*	-14.9%	-5.4%
O=C(O)c1ccccc1-c1c2cc(I)c(=O)c(I)c-2oc2c(I)c(O)c(I)cc12	nt	4.4	nt	22.4µM*	nt
O=C(NC1=NCCS1)c1cc(-c2ccc(-c3ccccc3)cc2)nc2ccccc12	-23.2%	-2.3	-4.9%	-18.6%	28.2µM*
O=C1S/C(=C/c2ccc(N3CCOCC3)o2)C(=O)N1Cc1c(F)cccc1Cl	-25.0%	-15.9	?	?	10.7%
COc1ccc(-c2nc(SCC(=O)Nc3ccccc3)c(-c3ccc(F)cc3)[nH]2)cc1OC	7.08µM*[quencher]	nt	?	-17.0%	?
Cc1ccc(C(C)C)c(OCC(=O)Nc2ccc(-c3nc4ncccc4o3)cc2C)c1	0.5%	nt	-8.4%	-15.8%	-11.2%
Cc1ccc(C)c2nc3sc(C(=O)N4CCOCC4)c(N)c3cc12	-5.8%[2.34 µM]	2.1	-3.9%	?	-7.5%[2.34 µM]
Cc1cc(C)[n+]2[nH]c(N)c(N=Nc3ccccc3)c2n1	-20.9%	-1.5	15.8µM*	-10.5%	4.0%
CCc1nc2ccccc2n2c(-c3ccc(C)cc3)c3c(=O)n(C)c(=O)n(C)c3c12	-8.1%	nt	?	-23.7%	-5.1%
COc1cc(NC(=O)Nc2ccc3c(c2)OCO3)cc(OC)c1OC	-17.5%	4.0	-5.0%	-7.6%	4.0%
N#Cc1cc(C(=O)c2cc(F)ccc2O)cn(-c2nccs2)c1=O	-16.0%	-1.6	?	25.1µM*	-5.5%
Cc1c(Cl)cccc1NC(=O)C(C)N(c1ccccc1)S(C)(=O)=O (centres undefined)	-4.1%	nt	3.2%	-17.1%	-15.2%
Cc1ccc2c(c1)c1c3n2CCN(C(=O)CN2CCN(C)CC2)C3CCC1 (centres undefined)	-1.8%	-2.5	-13.4%	2.4%	8.9%
CC1CCCN(C(=S)SCC(=O)c2cc(Br)cc(Br)c2O)C1 (centres undefined)	?	-12.9	15.8µM*	-18.4%	?
SMILES	Tau fluor counter	Coupling enz	Tau ThT inhib	USP1-UAF1 inh	Tau fibril FP
Cc1ccnc(NC(c2cc(C)ccc2O)c2ccc3cccnc3c2O)c1 (centres undefined)	?	nt	15.8µM*	21.0%	-10.8%
CC(=O)C1=C(C)NC(SCC(=O)c2cc(Cl)ccc2Cl)=C(C#N)C1c1ccco1 (centres undefined)	?	-23.7	28.2µM*	?	?
CCCc1cc(=O)[nH]c2nnc(SCCC(C)C)n12	-0.5%	nt	-3.3%	-15.5%	-2.1%
N#CCCCN1C(=O)C(=C(C#N)C#N)c2ccccc21	?	-35.2*	31.6µM*	-6.6%	?
CC(=O)Nc1ccc(S(=O)(=O)N2CCN=C2SCc2ccc(C)cc2)cc1	nt	nt	nt	-26.8%	nt
COc1cccc(CNC(=O)c2sc3nc[nH]c(=O)c3c2C)c1	12.7%	nt	7.9%	?	6.6%
Cc1ccc(C(=O)CSC2=C(C#N)C(c3ccco3)C3=C(CC(C)(C)CC3=O)N2)cc1 (centres undefined)	-23.4%	1.4	?	-13.9%	8.1%
CC1=NN(c2nc(-c3ccccc3)cs2)C(=O)C1N=Nc1ccccc1 (centres undefined)	?	-2.2	2.24µM*	?	1.8%
Cc1c(N2C(=O)/C(=C\c3ccccc3O)SC2=S)c(=O)n(-c2ccccc2)n1C	-25.6%	-3.2	31.6µM*	-22.2%	?
CC(C)(C)c1cc(/C=C(\C#N)C(N)=S)cc(C(C)(C)C)c1O	?	nt	?	nt	3.2%
O=C(Nc1nc2ccc(SC(F)F)cc2s1)c1ccc(NS(=O)(=O)c2ccc(F)c(F)c2)cc1	?	-1.1	?	-19.4%	12.6µM*
COc1ccc(Br)cc1CNC(=O)CN1C(=O)CCCc2ccccc21	-3.5%	nt	-0.6%	-14.0%	-7.3%
C=CCN1C(=O)/C(=c2\sc3nc(=O)c(Cc4ccccc4)nn3c2=O)c2ccccc21	-23.4%	4.1	17.8µM*	-9.1%	?
O=C(Nc1ccc([N+](=O)[O-])cc1)Nc1ccc2[nH]c(=O)[nH]c2c1	8.91µM*[quencher]	-4.3	8.91µM*	-9.9%	23.2%
COc1ccc(Nc2nc(Nc3ccc(OC)cc3OC)nc(N3CCOCC3)n2)c(OC)c1	2.82µM*[quencher]	nt	?	-39.0%	3.4%
CN=c1scc(C)n1/N=C/c1ccc2c(c1)OCO2	?	-3.0	11.2µM*	-20.0%	3.0%
O=C(Nc1ccc(Br)cc1)c1ccc(F)c(S(=O)(=O)NC2CCCCCC2)c1	?	nt	9.3%	?	?
Cc1ccc(S(=O)(=O)/N=C2/C=C(Sc3ncn[nH]3)C(=O)c3ccccc32)c(C)c1	?	-62.7*	10µM*	nt	28.2µM*
CN(C)c1ccc(NC(=S)c2ccccn2)cc1	?	-7.2	3.55µM*	-11.8%	4.3%
CC(CNC(=O)c1ccc2c(c1)nc1n2CCOC1)c1ccccc1 (centres undefined)	-2.3%	nt	?	-21.1%	-8.8%
COc1ccc(NC(=O)C2CCCN(C(=O)c3cnn(-c4ccc(F)cc4)c3-n3cccc3)C2)cc1 (centres undefined)	-16.2%	nt	-2.2%	-29.0%	12.0%

Screening results as filed in PubChem.
